Data as given in PubChem BioAssay (NCI).
Compounds without any hit were thinned out: in the full panel of roughly 83,000, 20% have a hit.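 Compound tested at a single concentration for 48 hours in 96-well plates; a percent growth value below 10 was scored as active.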 The source made the active and inactive calls.

What follows are compounds tested on HL-60(TB) leukemia (assay: NCI-60 one-dose screen, 48 h (100 = growth as untreated, 0 = no growth, -100 = all killed)). Settings: 10 µM unless noted.

SMILES | growth
Clc1ncccc1Nc1ccc2nnc(-c3ccncc3)n2n1 | 89.5% (inactive)
c1ccc(/C(=N\Nc2ccc3ccccc3n2)c2ccccn2)cc1 | -29.8% (active)
CC(C)[C@@H]1CC[C@]2(C(=O)NCCCCN=C(N)N)CC[C@]3(C)[C@H](CC[C@@H]4[C@@]5(C)CCC(=O)C(C)(C)[C@@H]5CC[C@]43C)[C@@H]12 | 13.5% (inactive)
CC1=C[C@H]2c3c(c(O)c(O)c4oc5c(C)cccc5c(=O)c34)[C@H](c3cc(O)c(O)c4oc5c(C)cccc5c(=O)c34)[C@H]2C(C)(C)C1 | -14.5% (active)
Nc1ccc2c(c1)Cc1cc(N)c(N)cc1-2 | 78.1% (inactive)
COc1ccc(-c2nc(/C=C3/C(=O)Nc4ccc(F)cc43)c3ccccn23)cc1 | 61.6% (inactive)
O=C(c1ccccc1)c1c(/C=C/c2ccc(Cl)cc2)nc2ccccc2c1/C=C/c1cccs1 | 102% (inactive)
CCNC(=S)N(Cc1ccccc1)Cc1ccccc1 | 96.2% (inactive)
COc1cc(C(=O)/C=C/c2c(-c3ccc(F)cc3)nc3ncccn23)cc(OC)c1OC | 30.9% (inactive)
COc1c(Cl)cc(Cl)c2ccc(C=C3C(=O)N(C)C(=O)N(C)C3=O)nc12 | 98.1% (inactive)
COc1cc(-c2nc(SCCC(C)C)nc(Nc3ccccc3)c2C#N)cc(OC)c1OC | 83.9% (inactive)
Cc1c(Cl)cccc1NC(=O)CCCl | 73.6% (inactive)
CCOC(=O)c1c2c(c(C)n1C)-c1nn(Cc3ccc(OC)cc3)cc1CC2 | 73.1% (inactive)
CNC(=S)NC(C)(C)C | 92.6% (inactive)
